From PubChem BioAssay (NCATS)
Results filed as inconclusive are left out. A number with no mark means an inactive call. Calls of active or inactive are those of the source. Calls come from the whole dose curve; as a rule, active = well fitted cell-killing curve with a large enough effect; inconclusive = small, poorly fitted or top-dose-only effect; inactive = no such curve, though single readings can be large or run the other way.

Assay: qHTS of pediatric cancer cell lines to identify multiple opportunities for drug repurposing: Primary screen for Rh30 cells (AID 1347107); note: nearly all actives have a fitted effect of over 75% in size
Settings: Rh30 rhabdomyosarcoma viability, CellTiter-Glo luminescence, 48 h; series mostly up to 46 µM; activity change, negative = cytotoxic: at the top concentration
Text: Drug repurposing or repositioning has been offered as a strategy for drug development in oncology programs. This approach has special potential for childhood cancers and other rare or orphan diseases, where the expected return on new drug development has been a disincentive to pharmaceuticals.
In this project we exploit the poly-pharmacology of drugs to discover new indications via phenotypic screening of a panel of 19 well-characterized cell lines derived from solid tumors seen in children and adolescents. The goal is to identify approved drugs with previously unrecognized anticancer properties that has the potential to reveal new mechanisms and biological processes involved in carcinogenesis or drug resistance. We employed a titration-based paradigm (quantitative high-throughput screening or qHTS), where all compounds were tested at multiple concentrations for their effect on cell viability. Concentration-response curves (CRCs) were derived directly from the primary screen, and both potency and efficacy values were used to identify compounds with robust bioactivity profiles. We screened the NIH Chemical Genomics Center (NCGC) Pharmaceutical Collection (NPC) and Mechanism Interrogation Plate (MIPE) small molecule collections of approved and investigational compounds against these cell lines; and measured metabolically active cells after 48 hours of compound treatment as a proxy for cell viability.
Assay Submitter: Nathalia J. Martinez, National Center for Advancing Translational Sciences, National Institutes of Health, Rockville, MD, USA; email: natalia.martinez@nih.gov
[1] Shen, M et al. Quantitative high-throughput phenotypic screening of pediatric cancer cell lines identifies multiple opportunities for drug repurposing. Oncotarget 2017 Dec 19;9(4):4758-4772. PMID 29435139.
The cells were obtained from University of North Carolina (UNC), Pediatric Preclinical Testing Program (PPT), and Coriell Institute (CI).
qHTS cell viability assay:
Cells were assayed in growth media at a density of 500-1,000 cells/well. Five microliters of cells were dispensed into 1,536-well, white, solid-bottom, TC-treated plates (Greiner Bio One) using a multidrop dispenser and incubated at 37 degrees C, 5% CO2, under a humidified atmosphere for 5 hours. Twenty-three nanoliters of compounds and controls (neutral control DMSO or positive control bortezomib at final concentration of 2.3 µM) were subsequently transferred by Kalypsys pintool. For primary screens, the MIPE collection was tested at 11-point dilutions (final concentrations range from 0.78 nM to 46 µM) and the NPC collection at 8-point dilutions (final concentrations range from 0.59 nM to 46 µM). Compounds tested in follow-up screens were assayed at 11-point dilutions. Cells were incubated for 48 hours, followed by addition of 3 µL of CellTiter-Glo (Promega). After a 15 min incubation at room temperature, samples were analyzed for luminescence intensity using a ViewLux High-throughput CCD imager equipped with clear filters.
% is set by controls: 0 for no effect and ±100 for the full control effect.

SMILES | activity change, negative = cytotoxic | Potency
C[C@@H]1CN(C2CCC(C#N)(c3ccc(F)cc3)CC2)CC[C@]1(C(=O)O)c1ccccc1 (stereo not given in full) | 9.35% | –
CC(C)NCC(O)c1ccc(N)c(C#N)c1 (stereo not given) | 19.7% | –
Clc1ccc(CO/N=C(\Cn2ccnc2)c2ccc(Cl)cc2Cl)c(Cl)c1 | 9.76% | –
C[C@]12CC[C@H]3[C@@H](CC=C4C[C@@H](O)CC[C@@]43C)[C@@H]1CC[C@@H]2O | 21.2% | –
C[C@H]1CNCCc2ccc(Cl)cc21 | 21.3% | –
COc1ccc2c(C(=O)c3ccc(Cl)cc3)c(C)n(CC(=O)O)c2c1 | -18.2% | –
COc1cc(CC#N)cc(OC)c1OC | 24.8% | –
C=CCOC(Cn1ccnc1)c1ccc(Cl)cc1Cl (stereo not given) | 9.13% | –
Oc1c(Br)cc(Br)cc1Br | 23% | –
CCC(=O)OC1(c2ccccc2)CCN(C)CC1 | -15.3% [at 92.7 µM] | –
Sc1ccccc1Cl | 13.3% | –
OC(O)C(Cl)(Cl)Cl | 21% | –
ClCc1cccc(Cl)c1 | 14.6% | –
Clc1ccc(C(OCCN2CCCCC2)c2ccccc2)cc1 (stereo not given) | -1.59% | –
CN1C(=O)CN=C(c2ccccc2)c2cc([N+](=O)[O-])ccc21 | 15.5% | –
CCC(=O)O[C@H]1CC[C@H]2[C@@H]3CCC4=CC(=O)CC[C@]4(C)[C@H]3CC[C@]12C | 16.4% | –
C=CC[C@]1(O)CC[C@H]2[C@@H]3CCC4=CC(=O)CCC4=C3C=C[C@@]21C | 9.59% | –
CC(CC(C(N)=O)(c1ccccc1)c1ccccc1)N(C)C (stereo not given) | 15.4% | –
COc1ccc2c3c1O[C@H]1[C@@H](O)C=C[C@H]4[C@@H](C2)N(C)CC[C@@]341 | -1.22% [at 92.7 µM] | –
CN(C)CCc1c[nH]c2ccc(O)cc12 | 6.21% [at 92.7 µM] | –

SMILES | activity change, negative = cytotoxic | Potency
COc1cc(N)c(Cl)cc1C(=O)NC1CN2CCC1CC2 (stereo not given) | 15% | –
CCO[C@H]1O[C@@H]2OC3(C)CC[C@H]4[C@H](C)CC[C@@H]([C@H]1C)[C@@]24OO3 | 10.1% | –
CCN1CCCC1CNC(=O)C(O)(c1ccccc1)c1ccccc1 (stereo not given) | 27.3% | –
CN(C)C(=O)Oc1cc(OC(=O)N(C)C)cc(C(O)CNC(C)(C)C)c1 (stereo not given) | -5.34% | –
C[C@@H]1C[C@@H]([C@H](O)CC2CC(=O)NC(=O)C2)C(=O)[C@@H](C)C1 | -19.5% | –
CC(C)[N+](C)(CCC(C(N)=O)(c1ccccc1)c1ccccc1)C(C)C | -8.4% | –
COP(=O)(OC)OC=C(Cl)Cl | 18.3% | –
CC1N=C(N)OC1c1ccccc1 (stereo not given) | -7.72% [at 92.7 µM] | –
COc1ccc(OC)c(CC(C)N)c1 (stereo not given) | -15% [at 92.7 µM] | –
CC(C)=C[C@@H]1[C@@H](C(=O)OCc2coc(Cc3ccccc3)c2)C1(C)C | 14.8% | –
C[N+]1(C)[C@@H]2CC[C@H]1CC(OC(=O)C(CO)c1ccccc1)C2 (stereo not given in full) | -10.3% | –
CCN(Cc1ccc(Cl)nc1)/C(=C/[N+](=O)[O-])NC | 19% | –
CCC(=O)C(CCN(C)C)(c1ccccc1)c1ccccc1 | 19.4% | –
N#Cc1nn(-c2c(Cl)cc(C(F)(F)F)cc2Cl)c(N)c1S(=O)C(F)(F)F (stereo not given) | 2.19% | –
CC#C[C@]1(O)CC[C@H]2[C@@H]3C[C@H](C)C4=CC(=O)CC[C@]4(C)[C@H]3CC[C@@]21C | 10.9% | –
CCC1(c2cccc(O)c2)CCCCN(C)C1 (stereo not given) | -0.152% | –
CCCCC1C(=O)NC(=O)N(C2CCCCC2)C1=O (stereo not given) | 29.9% | –
CCN(CC)Cc1nccn1-c1ccc([N+](=O)[O-])cc1C(=O)c1ccccc1Cl | 11.8% | –
CN1C2CCC(C)(C)C1CC(OC(=O)C(O)(c1cccs1)c1cccs1)C2 (stereo not given) | 21.3% | –
COC(=O)C1=CCCN(C)C1 | – | inactive
